Results filed as inconclusive are left out. Active and inactive are the calls of the source. The calls were made as follows, unless noted: active = hit-call score of the fitted dose curve at least 0.9, where 1 is the maximum; inactive = score below 0.9.

A short description of test [1]: ACEA_ER_80hr: ACEA Biosciences xCELLigence Real-Time Cell Analysis on Estrogen Receptor Agonism for Proliferation (AID 2282667; active = hit-call score of the fitted dose curve at least 0.9, where 1 is the maximum). The following applies: T47D proliferation, impedance (xCELLigence), 80 h. The gist of the method: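 Impedance readout (RT-CES) of T47D proliferation at 80 h post-dose; gain of signal vs DMSO baseline. Compounds: 8 conc, 1:4 serial, top 100 uM final, ≤0.5% DMSO; biological duplicate.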

The nature of test [2]: ATG_CRE_CIS: Attagene CIS-FACTORIAL HepG2 Assay for human cAMP Responsive Element (CRE) binding protein 3 (AID 2282926). The following applies: HepG2 CRE cis-reporter, Attagene multiplexed mRNA; actives raise or lower the signal. The gist of the method: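 Endogenous CRE-binding activity in HepG2 is reported through a cis-regulated transfected reporter. Following a day of exposure, mRNA levels are determined by reverse transcription PCR and fluorescent fragment analysis; fits run in both directions versus DMSO.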

Test [3] concerns the target CCAAT/enhancer-binding protein beta (Homo sapiens) (UniProt P17676). Put plainly: ATG_C_EBP_CIS: Attagene CIS-FACTORIAL HepG2 Assay for human CCAAT/Enhancer Binding Protein (C/EBP) beta (AID 2282927). As to conditions: HepG2 Attagene cis-factorial transcription factor reporter; actives raise or lower the signal. The procedure, abridged: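 HepG2 transiently transfected with multiplexed reporter units under cis-regulatory promoters reporting endogenous C/EBPb activity. After 24 h exposure, reporter mRNA assayed by RT-PCR, fluorescent labelling, HpaI digestion and capillary electrophoresis; bidirectional fitting versus DMSO.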

A short description of test [4]: ATG_CMV_CIS: Attagene CIS-FACTORIAL HepG2 Assay for human CMV (Internal Marker) (AID 2282928).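 Also: endpoint acts as a background internal control marker rather than a target.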 As to conditions: HepG2 CMV promoter reporter, transcription factor profiling; actives raise or lower the signal. The procedure, abridged: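 HepG2 cells transiently transfected with multiple cis-regulated reporter units; 24 h compound exposure. Reporter mRNA quantified by RT-PCR, 6-FAM primer-extension labeling, HpaI digestion and capillary electrophoresis; bidirectional fitting against DMSO baseline.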

Test [5] can be described thus: ATG_DR4_LXR_CIS: Attagene CIS-FACTORIAL HepG2 Assay for human Liver X Receptor (LXR), DR4 submotif (AID 2282929). As to conditions: HepG2 Attagene DR4 cis-reporter, mRNA transcription; actives raise or lower the signal. The gist of the method:
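Measures endogenous transcription factor activity via a DR4-driven reporter transcript in human HepG2 cells. Compounds incubated 24 h; mRNA quantified by RT-PCR and capillary electrophoresis, analysed as gain or loss of signal versus DMSO.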

In test [6] the target is Aryl hydrocarbon receptor (Homo sapiens) (UniProt P35869). Description: ATG_Ahr_CIS: Attagene CIS-FACTORIAL HepG2 Assay for human Aryl Hydrocarbon Receptor (Ahr) (AID 2282930). As to conditions: HepG2 AhR cis-factorial reporter transcription; actives raise or lower the signal. The gist of the method: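 HepG2 cells transiently transfected with cis-element-driven multiplexed reporter units; endogenous AhR activity read as reporter mRNA 24 h after dosing, via RT-PCR, 6-FAM labelling, HpaI digestion and capillary electrophoresis. Bidirectional fit relative to DMSO.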

Test [7] is described as follows: ATG_AP_2_CIS: Attagene CIS-FACTORIAL HepG2 Assay for human Activator Protein 2 (AP-2) (AID 2282932). As to conditions: HepG2 AP-2 cis-reporter, Attagene transcription factor profiling; actives raise or lower the signal. The gist of the method: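 Multiplexed mRNA reporter assay in HepG2: cis-regulated units report endogenous factor activity after 24 h treatment. Fluorescence from capillary electrophoresis of RT-PCR products gives the signal, with DMSO as baseline.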

Test [8] in a line: ATG_BRE_CIS: Attagene CIS-FACTORIAL HepG2 Assay for human Bone Morphogenetic Protein (BMP) Response Element (BRE) (AID 2282933). As to conditions: HepG2 BMP response element reporter, Attagene transcription factor profiling; actives raise or lower the signal. The procedure, abridged: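 A HepG2 multiplex reporter system measured inducible reporter mRNA 24 h post-dosing. Detection: RT-PCR, 6-FAM primer extension, HpaI digestion, capillary electrophoresis. Activity fitted bidirectionally relative to DMSO.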

Test [9] addresses Retinoic acid receptor alpha (Homo sapiens) (UniProt P10276). Description: ATG_DR5_RAR_CIS: Attagene CIS-FACTORIAL HepG2 Assay for human Retinoic Acid Receptor Alpha (RARE), DR5 submotif (AID 2282934).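 As to AC50: reporter responds to endogenous RAR alpha beta and gamma in HepG2 not RARA alone.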 The following applies: HepG2 Attagene cis-factorial RARE DR5 reporter, mRNA; actives raise or lower the signal. The gist of the method: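 HepG2 cells transiently transfected with multiplexed reporter units; DR5 cis-element drives reporter through endogenous transcription factors. After 24 h dosing, reporter mRNA quantified by RT-PCR, fluorescent labeling, HpaI digestion and capillary electrophoresis; bidirectional fitting versus DMSO.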

Sequence of Aryl hydrocarbon receptor (Homo sapiens) (P35869 whole entry, looked up): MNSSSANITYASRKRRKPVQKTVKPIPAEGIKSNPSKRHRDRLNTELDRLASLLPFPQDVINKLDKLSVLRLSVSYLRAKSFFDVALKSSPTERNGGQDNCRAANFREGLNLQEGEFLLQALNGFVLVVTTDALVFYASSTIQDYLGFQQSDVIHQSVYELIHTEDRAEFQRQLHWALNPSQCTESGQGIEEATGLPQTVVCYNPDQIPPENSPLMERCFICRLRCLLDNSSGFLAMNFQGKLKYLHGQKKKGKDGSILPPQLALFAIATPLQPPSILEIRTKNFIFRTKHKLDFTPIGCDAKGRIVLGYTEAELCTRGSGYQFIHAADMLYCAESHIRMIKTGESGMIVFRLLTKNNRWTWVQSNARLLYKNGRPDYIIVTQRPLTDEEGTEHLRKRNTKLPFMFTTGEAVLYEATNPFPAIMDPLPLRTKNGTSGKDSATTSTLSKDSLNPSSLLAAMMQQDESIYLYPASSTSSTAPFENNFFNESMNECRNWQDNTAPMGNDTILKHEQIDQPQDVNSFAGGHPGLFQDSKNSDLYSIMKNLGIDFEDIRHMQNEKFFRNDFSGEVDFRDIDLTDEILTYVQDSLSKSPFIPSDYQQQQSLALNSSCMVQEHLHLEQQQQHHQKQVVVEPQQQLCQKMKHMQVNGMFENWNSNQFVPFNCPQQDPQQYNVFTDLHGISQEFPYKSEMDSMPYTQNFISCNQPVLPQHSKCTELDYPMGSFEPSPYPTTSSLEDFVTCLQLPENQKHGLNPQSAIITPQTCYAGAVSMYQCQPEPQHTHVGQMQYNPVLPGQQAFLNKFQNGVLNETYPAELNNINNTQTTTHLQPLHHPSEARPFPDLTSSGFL
Sequence of Retinoic acid receptor alpha (Homo sapiens) (P10276 whole entry, looked up): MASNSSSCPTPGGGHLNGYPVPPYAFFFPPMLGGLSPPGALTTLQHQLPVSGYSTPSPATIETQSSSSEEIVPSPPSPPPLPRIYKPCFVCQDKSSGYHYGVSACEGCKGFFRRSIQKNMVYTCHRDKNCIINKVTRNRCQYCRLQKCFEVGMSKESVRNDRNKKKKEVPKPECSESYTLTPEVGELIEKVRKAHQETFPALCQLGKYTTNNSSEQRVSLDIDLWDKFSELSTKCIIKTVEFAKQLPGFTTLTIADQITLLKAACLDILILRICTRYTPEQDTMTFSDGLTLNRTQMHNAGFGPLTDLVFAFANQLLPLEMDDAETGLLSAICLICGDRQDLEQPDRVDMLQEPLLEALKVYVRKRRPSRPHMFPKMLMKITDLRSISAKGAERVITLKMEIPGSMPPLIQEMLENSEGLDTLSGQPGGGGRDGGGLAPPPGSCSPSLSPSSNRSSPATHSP
Sequence of CCAAT/enhancer-binding protein beta (Homo sapiens) (P17676 whole entry, looked up): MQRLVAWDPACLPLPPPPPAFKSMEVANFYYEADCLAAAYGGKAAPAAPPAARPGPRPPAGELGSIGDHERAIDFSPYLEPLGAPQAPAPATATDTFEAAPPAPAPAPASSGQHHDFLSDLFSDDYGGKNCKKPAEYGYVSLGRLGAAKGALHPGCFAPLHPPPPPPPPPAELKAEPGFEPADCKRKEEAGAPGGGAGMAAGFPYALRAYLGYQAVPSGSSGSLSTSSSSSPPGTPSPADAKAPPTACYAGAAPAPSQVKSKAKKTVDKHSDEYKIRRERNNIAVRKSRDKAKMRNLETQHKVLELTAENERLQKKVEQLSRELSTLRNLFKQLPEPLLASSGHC

In the case of `CCCCCCCOC(=O)c1ccccc1C(=O)OCCCCCCC`, the outcome in test [1], in test [2], in [3], in test [4], in test [5] and in test [6] was inactive. Moreover, the molecule was called inactive in test [7], in test [8] and in test [9].
For `CC(CCl)OP(=O)(OC(C)CCl)OC(C)CCl` (stereo not drawn), the result in [1], in test [2], in [3], in [4], in test [5] and in [6] was inactive. In addition, the call in test [7], in [8] and in test [9] was inactive.
Consider `CC(C)(C)C(=O)CC(=O)C(F)(F)C(F)(F)C(F)(F)F`, for which the molecule was classed as inactive in test [1], in [2], in test [3], in test [4], in test [5] and in test [6]. In addition, the molecule was classed as inactive in test [7], in test [8] and in [9].
Broadly, the AC50 is the midpoint of the concentration-response curve, whichever way the signal moves. As for `Nc1cc(Cl)c(N)c(Cl)c1`, the AC50 is 13.5 µM (active) in test [1] and 6.21 µM (active) in [6]. In addition, the call in test [2], in [3], in test [4], in test [5], in test [7] and in test [8] was inactive. Moreover, in [9], the outcome was inactive.
In the case of `C=CC(=O)OCC(F)(F)C(F)(F)C(F)(F)C(F)(F)COC(=O)C=C`, the result in test [1], in [6], in [7] and in test [8] was inactive. Also, the AC50 in test [2] is 43.5 µM (active); in [3], 50 µM (active); in test [4], 58.1 µM (active); in test [5], 31.3 µM (active); in test [9], 60.6 µM (active).
With `O=C(O)C(F)(F)C(F)(F)C(F)(F)C(F)(F)C(F)(F)C(F)(F)C(F)(F)C(F)(F)C(F)(F)C(F)(F)C(F)(F)C(F)(F)F`, the molecule was called inactive in test [1], in test [2], in [3], in test [4], in test [5] and in test [6]. The molecule was classed as inactive in test [7], in test [8] and in test [9].
Turning to `Cc1cccc(N(C)C)c1`, the outcome in test [1], in test [2], in test [3], in [4], in [5] and in [6] was inactive. Besides, the outcome in test [7], in test [8] and in test [9] was inactive.
On to `COC(=O)CCC(F)(F)C(F)(F)C(F)(F)C(F)(F)F`, for which the molecule was called inactive in test [1], in test [2], in test [3], in [4], in test [5] and in test [6]. The call in [7], in [8] and in test [9] was inactive.
As for `OCCCC(F)(F)C(F)(F)C(F)(F)F`, the molecule was called inactive in test [1], in test [2], in test [3], in [4], in test [5] and in test [6]. The molecule was classed as inactive in test [7], in [8] and in test [9].
Take `FC(F)(F)C(F)(F)CNCC(F)(F)C(F)(F)F`: the molecule was called inactive in test [1], in test [2], in test [3], in [4], in [5] and in test [6]. The outcome in test [7], in [8] and in [9] was inactive.
For `Oc1ccc(Nc2ccccc2)cc1`, the call in test [1], in test [2], in test [3], in [5], in test [6] and in [7] was inactive. The molecule was classed as inactive in test [8] and in [9]. Also, the AC50 in test [4] was 41.8 µM (active).
For `O[Si](c1ccccc1)(c1ccccc1)c1ccccc1`, the result in [1], in test [2], in test [3], in test [4], in test [6] and in test [7] was inactive. Further, the result in [9] was inactive. Further, the results for the AC50 in test [5] and in test [8] were 9.89 µM (active) and 32.3 µM (active), respectively.
As for `CCCCCCOC(=O)c1ccccc1`, the call in test [1], in test [2], in [3], in [4], in test [5] and in test [7] was inactive. In addition, the molecule was called inactive in test [8] and in test [9]. Further, the half-maximal activity concentration (AC50) in test [6] was 50.4 µM (active).
Take `CCc1ccc(C(c2ccc(CC)cc2)C(Cl)Cl)cc1`: the molecule was classed as inactive in [1], in test [2], in [3], in test [6], in test [7] and in test [8]. In test [9], the molecule was classed as inactive. Also, the values for the AC50 in test [4] and in test [5] were 100 µM (active) and 51 µM (active), respectively.
On to `FC(F)(F)C(F)(F)C(F)(F)C(F)(F)C(F)(F)C(F)(F)CCS`, for which the result in test [1], in test [2], in [3], in test [4], in test [5] and in test [6] was inactive. Further, the molecule was classed as inactive in [7], in [8] and in test [9].
With `CC(C)=CCCC(C)CCOC(=O)C(C)C` (stereo not drawn), the molecule was called inactive in test [1], in [2], in [3], in [4], in [5] and in [6]. Further, the call in [7], in test [8] and in [9] was inactive.
`c1ccc(-c2ccccc2-c2ccccc2)cc1`: the half-maximal activity concentration (AC50) in test [1] was 0.534 µM (active); in [4], 29.8 µM (active); in test [5] it was 27.7 µM (active). The result in [2], in [3], in test [6], in test [7], in [8] and in test [9] was inactive.

The values are drawn from PubChem BioAssay (EPA / NIEHS).
